{
  "source": "PubChem BioAssay (NCI)",
  "note": "The panel holds about 83,000 compounds, 20% with a hit somewhere; the sample as a whole holds those more often.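 Compound tested at a single concentration for 48 hours in 96-well plates; a percent growth value below 10 was scored as active.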 Unmarked numbers belong to inactive results. The source made the active and inactive calls.",
  "data": [
    {"test_system": "MDA-MB-468 breast", "assay": "NCI-60 one-dose screen, 48 h (100 = growth as untreated, 0 = no growth, -100 = all killed)", "conditions": "10 µM unless noted", "values": [
      {"smiles": "COc1ccc(CNc2nc3ccccc3c3c(=O)c4ccccc4sc23)cc1OC", "growth": "57.4%"},
      {"smiles": "Nc1no[n+]([O-])c1-c1nnc2c(n1)-c1ccccc1C2=O", "growth": "41.5%"},
      {"smiles": "COc1ccc(/C=C2\\Oc3cc(OCCCCCN4CCCCC4)ccc3C2=O)cc1OC", "growth": "57.6%"},
      {"smiles": "Fc1ccc(-c2nnc(-c3c(-c4ccc(F)cc4)nc4ccccn34)o2)cc1", "growth": "92.5%"},
      {"smiles": "Cn1cc(-c2csc(-c3cn(C(=O)OC(C)(C)C)c4ccccc34)n2)c2ccnc(Cl)c21", "growth": "44.8%"},
      {"smiles": "Cc1c(Cl)cccc1NC(=O)CN1CCOCC1", "growth": "107%"},
      {"smiles": "CC(C)(C)CC(C)(C)c1ccc(OCCO)cc1", "growth": "113%"},
      {"smiles": "Nc1n[nH]c2cccc(C#Cc3cccc(C(=O)Nc4ccc(CN5CCOCC5)c(C(F)(F)F)c4)c3)c12", "growth": "66%"},
      {"smiles": "Cc1nn(-c2ccccc2)c2nc3c(c(-c4ccc(Cl)cc4)c12)CNC1(CCSCC1)N3", "growth": "93.1%"},
      {"smiles": "O=Nc1ccc(O)c(=O)cc1", "growth": "-53.1% (active)"},
      {"smiles": "CC(=O)/C(=C\\c1ccc(Cl)cc1)c1ccccc1", "growth": "0.454% (active)"},
      {"smiles": "CCN1CCN(c2ccc(Nc3ncc4ccc5ncn(C(C)C)c5c4n3)nc2)CC1", "growth": "-41.3% (active)"},
      {"smiles": "O=C(CCl)N1CCCc2ccccc21", "growth": "80.9%"},
      {"smiles": "C[C@]12CC[C@H]3[C@@H](CCC4=CC(=O)CC[C@@]43C)[C@@H]1CC[C@@H]2c1csc(N)n1", "growth": "28.4%"},
      {"smiles": "COc1ccc(-c2c3c(nc4n[nH]c(-c5ccc(Cl)cc5)c24)-c2ccccc2C(=O)C3=O)cc1", "growth": "-9.02% (active)"},
      {"smiles": "Cn1cc(-c2csc(-c3cn(C)c4ncccc34)n2)c2ccccc21", "growth": "18%"},
      {"smiles": "[Cu+].[NH-][C@H]1C[N-]C(=O)[C@H]([C@H]2CCN=C(N)N2)[N-]C(=O)/C(=C\\NC(N)=O)[N-]C(=O)[C@H](CNC(=O)C[C@@H](N)CCCN)[N-]C(=O)[C@H](CO)[N-]C1=O", "growth": "96.2%"},
      {"smiles": "O=S(=O)(Nc1ccc(NS(=O)(=O)c2ccccc2)c(Cl)c1)c1ccccc1", "growth": "116%"},
      {"smiles": "O=C1NC(=C(Cl)Cl)/C(=N\\S(=O)(=O)NCc2ccccc2)N1", "growth": "45.1%"},
      {"smiles": "COc1cc([C@H]2OC[C@H]3[C@@H]2CO[C@@H]3c2ccc(O)c(OC)c2)ccc1O", "growth": "100%"},
      {"smiles": "O=C1/C(=C/c2ccc(Cl)cc2)CN(Cc2cn(CCNc3ccnc4cc(Cl)ccc34)nn2)C/C1=C\\c1ccc(Cl)cc1", "growth": "-76.2% (active)"},
      {"smiles": "COc1ccc2nc(-c3ccc(-n4cncc4-c4ccc(OC)c(N)c4)cc3)sc2c1", "growth": "114%"},
      {"smiles": "COc1ccc(-c2nc(SCC(C)C)nc(N/N=C\\c3ccc(F)cc3)c2C#N)cc1", "growth": "102%"},
      {"smiles": "CN(C)c1ccc(Nc2c3ccccc3nc3cc(NC(=O)CCN4CCCC4)ccc23)cc1", "growth": "-74.9% (active)"},
      {"smiles": "COC(=O)c1ccc2[nH]c(O)c(C(=Nc3ccc(N(C)C(=O)CN4CCN(C)CC4)cc3)c3ccccc3)c2c1", "growth": "52.3%"},
      {"smiles": "COc1cccc2cc(N(C)c3nc(C)nc4ccsc34)ccc12", "growth": "20.2%"},
      {"smiles": "FC(F)(F)c1ccc2c(c1)Sc1ccccc1N2", "growth": "102%"},
      {"smiles": "O=C1Nc2ccc(F)cc2C12Nc1cc(Cl)ccc1S2", "note": "(stereo not given)", "growth": "107%"},
      {"smiles": "CCCC1(CN2c3ccccc3Sc3ccc(Cl)cc32)CCN(CC)C1", "note": "(stereo not given)", "growth": "-64.2% (active)"},
      {"smiles": "O=C(/C=C/c1cn(-c2ccccc2)nc1-c1ccc(Cl)cc1)c1ccc(F)cc1", "growth": "100%"},
      {"smiles": "O=C(/C=C/Nc1ccc(S(=O)(=O)O)cc1)c1ccc(F)cc1", "growth": "95.8%"},
      {"smiles": "COCCN(C(=O)Cc1cccs1)C(C(=O)NCc1ccc(OC)cc1)c1ccc(C(C)C)cc1", "note": "(stereo not given)", "growth": "90.7%"},
      {"smiles": "CCOC(=O)C1=C(N)Oc2c(sc3c(C)cccc23)C1c1ccc(F)cc1", "note": "(stereo not given)", "growth": "6.58% (active)"},
      {"smiles": "O=C1CCCc2nc3sc4c(=O)n(-c5ccccc5Cl)nnc4c3cc21", "growth": "85.9%"},
      {"smiles": "O=C(N=Nc1c(O)[nH]c2ccccc12)c1cc(-c2ccccc2)on1", "growth": "109%"},
      {"smiles": "Cc1ccc(Nc2ncnc3c2sc2ncccc23)cc1", "growth": "93%"},
      {"smiles": "CC(C)[C@@H]1NC(=O)[C@]2(C)CSC(=N2)c2ccnc(c2)CNC(=O)C[C@@H](/C=C/CCS)OC1=O", "growth": "42.7%"},
      {"smiles": "Cc1ccc2nc(Cl)cc(=O)n2c1", "growth": "112%"},
      {"smiles": "C[C@]12CC[C@@H]3c4cc(OC(F)F)c(OS(N)(=O)=O)cc4CC[C@H]3[C@@H]1CC[C@@H]2OS(N)(=O)=O", "growth": "11.9%"},
      {"smiles": "COc1cc(C(=O)/C=C/c2ccc3nc(-c4cc(F)cc(F)c4)sc3c2)cc(OC)c1OC", "growth": "120%"}
    ]}
  ]
}
